ELG1 repair inh: blocks ELG1-dependent DNA repair in HEK293T cells; Potency, µM (titrated, usually from 46.1 µM), without a hit: at the highest dose activity change, negative = inhibition, actives largely listed as inhibitors; 2.3% of 330,000 active; AID 504467; HEK293T ELG1-luciferase reporter, luminescence, 16 h; DNA damage induced by 5-fluorouridine; further: potency means the concentration at half of the fitted maximal effect; nearly all actives have a fitted effect of over 55% in size
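5-Fluorouridine DNA damage + compound/DMSO, 2,000 cells/well, 16 h, 37 °C/5% CO2. ONE-Glo, 30 min RT, luminescence. Readout = decrease in reporter signal.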
HT1080NT lethal: kills 2HG-producing HT-1080-NT fibrosarcoma cells; AID 686970; HT-1080-NT fibrosarcoma viability, CellTiter-Glo ATP luminescence, 48 h; Potency, µM (doses to about 46.1 µM), inactives show at the top dose activity, negative = less viability, usual class: cytotoxic; 1.6% of 360,000 active;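 further: NT is the 2HG producing partner of a matched IDH1 knockdown line; potency means the concentration at half of the fitted maximal effect; 0% = DMSO-treated cells and -100% = media-only wells without cells; nearly all actives have a fitted effect of over 55% in size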
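Toxicity toward the 2HG-producing NT line was scored as %Activity, normalised to DMSO and no-cell wells, from CellTiter-Glo luminescence after 48 hours' treatment.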
DT40 TDP1 CPT: DT40-hTDP1 cell growth loss with CPT; chicken DT40 Tdp1-/-;hTDP1 cells + 20 nM CPT, ATP luminescence, 48 h; Potency, µM (top dose mostly 46.2 µM), without a hit: at the highest dose activity change, negative = growth inhibition, actives largely listed as inhibitors; 12% of 420,000 active; AID 686979; further: potency means the concentration at half of the fitted maximal effect; nearly all actives have a fitted effect of over 55% in size
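Chicken DT40 Tdp1-/- cells stably complemented with human TDP1 were seeded at 400 cells/well in medium containing 20 nM camptothecin, exposed to pin-transferred compounds, and grown at 37 °C for at least 48 hr. Viability was read as ATP luminescence.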
HT1080 IDH1KD tx: HT-1080 IDH1 knockdown cell toxicity (counter line); HT-1080 IDH1 knockdown viability, ATP luminescence, 48 h; Potency, µM (titrated, usually from 46.1 µM), inactives show at the highest dose activity, negative = toxicity, most hits filed as cytotoxic; 2% of 360,000 active; AID 686971;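 further: potency means the concentration at half of the fitted maximal effect; 0% = DMSO wells and -100% = cell-free medium wells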
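IDH1KD HT-1080 cells, 750/well, RPMI + 5% FBS; compound pinned after 2 h settling; 48 h, 37 °C; CellTiter-Glo luminescence; % activity normalised to DMSO and no-cell wells; curves fitted, classed by r2 and efficacy.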
IL1B secr inh: inflammasome signaling inhibition, IL-1 beta readout; THP-1 LPS/ATP IL-1B secretion, AlphaLISA, 16 h; stronger effect = lower value; activity change, % at 57.5 µM; 4.7% of 360,000 active; AID 743279; in the data active means activity change below about -50%; inconclusive means mostly about -30% to -49%
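THP-1 cells pretreated 1 hr with compounds (up to 57.5 uM final), then stimulated with LPS (250 ng/mL final) plus ATP (1.25 mM final); secreted IL-1B measured by AlphaLISA after 16 hr, decreased signal indicating inhibition.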
TDP1 cell noCPT: qHTS for Inhibitors of human tyrosyl-DNA phosphodiesterase 1 (TDP1): qHTS in cells in absence of CPT | AID 686978, 2013 | 15% of 420,000 active | DT40 Tdp1-/- hTDP1 cells, no CPT, ATP luminescence, 48 h | Potency, µM (highest dose often 46.2 µM), inactives show at the top dose activity change, negative = growth inhibition, hits mostly inhibitors; further: potency means the concentration at half of the fitted maximal effect; nearly all actives have a fitted effect of over 55% in size
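Compound effects on proliferation are scored in DT40 Tdp1-/-;hTDP1 cells in the absence of CPT. ATP levels (CellTiter-Glo luminescence) are recorded after a ≥48 hr, 37 °C incubation.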
* = called active by the depositor; ? = inconclusive; · = no result given; [ ] = remark or other dose. Sampled rows, rich in hits. Any-hit rate of the full collection: about 19%. Unless noted, the call rests on the fitted dose curve; in most records, active means well fitted curve in the direction sought with a large enough effect; inconclusive means small, poorly fitted or top-dose-only effect, or another doubt; inactive means no such curve, though single readings can be large; an effect the other way counts as inactive or inconclusive. Unless noted, on the % scale 0 is the no-effect control and ±100 the full control effect.

SMILES	ELG1 repair inh	HT1080NT lethal	DT40 TDP1 CPT	HT1080 IDH1KD tx	IL1B secr inh	TDP1 cell noCPT
COCCNCCCCOc1ccc(Br)cc1C	9%	?	?	-26%	-29	23µM*
Cc1cnc(CNc2ccnc(-c3cccnc3)n2)cn1	·	·	8%	·	·	34%
O=C(CN(Cc1cccs1)C(=O)CSc1nnc(COc2ccccc2)o1)NC1CCCCC1	18µM*	-18%	?	-10%	-11	?
CCNC(=S)N1CCN(c2ccc([N+](=O)[O-])cc2)CC1	-1%	-8%	-81%	0%	-14	-92%
CC(=O)N1c2ccc(S(=O)(=O)N(C)CC(=O)NC3CCCCC3C)cc2CC1C (stereo not given)	4%	-2%	-18%	0%	12	16%
CCN(CC)c1ccc(NC(=O)C2CCN(S(=O)(=O)c3cnc[nH]3)CC2)c(C)c1	·	·	?	·	·	-6%
COc1cc([N+](=O)[O-])ccc1NC(=O)Cn1ccsc1=N	3%	-21%	-11%	-13%	-22	?
O=C(Nc1ccc(-c2nc3ncccc3o2)cc1)c1ccc(Br)o1	20%	0%	?	-9%	-55*	?
CCOC(=O)N1CCc2c(sc3c2c(=O)n(-c2ccc(CC)cc2)c(=O)n3CC(=O)c2ccc(F)cc2)C1	·	·	13µM*	·	·	?
CC(NC(=O)c1ccc(Cl)c(S(=O)(=O)NC2CC2)c1)c1ccco1 (stereo not given)	·	0%	0%	1%	?	-20%
O=C(NCC1CCCO1)c1ccc(Oc2ccc([N+](=O)[O-])cc2)cc1 (stereo not given)	0%	?	?	3%	-10	23µM*
COC(=O)c1ccc(NC(=O)CSC2=Nc3ccccc3C3CC=NN23)cc1 (stereo not given)	?	-7%	23µM*	-3%	1	23µM*
O=C(Nc1ccc(N2CCCCCC2)cc1)c1cccc(S(=O)(=O)N2CCOCC2)c1	0%	-14%	7.3µM*	?	-3	4.1µM*
O=C(C1CCN(c2nnc(N3CCCC3=O)s2)CC1)N1CCN(c2cccc(C(F)(F)F)c2)CC1	?	-11%	8.2µM*	-11%	36	1.8µM*
CCCN(C(=O)c1ccccc1Cc1ccccc1)C1CCS(=O)(=O)C1 (stereo not given)	7%	4%	-2%	9%	10	-22%
CNC(=O)c1cnc2sc(N3CCCCCC3)nn2c1=O	·	·	20%	·	·	0%
CC(=O)Nc1cc(C(=O)N2CCN(C(=O)c3ccco3)CC2)cc2ncn(CCc3ccccn3)c12	·	·	-13%[9.04 µM]	·	·	-6%
C=CCN1C=C2C(=O)C(C)(OC(=O)c3ccc(OC)cc3)C(=O)C(c3ccco3)=C2C=C1CCCC (stereo not given)	1%	-5%	13µM*	0%	22	-4%
COc1cccc(NC(=O)CSc2c3c(nc4ccccc24)CCCC3)c1	18%	-10%	23µM*	?	-96*	21µM*
CCOC(=O)C1=CCN(S(=O)(=O)c2ccccc2C)C1c1cccc(Br)c1 (stereo not given)	·	?	?	?	42	21µM*
CC(C)NC(=O)CCSc1nc(-c2ccc3c(c2)OCO3)cc(C(F)(F)F)n1	·	·	13µM*	·	·	8.2µM*
Cc1ccc(NC(=O)CSc2cn(CC(=O)N3CCCC3)c3ccccc23)cc1Cl	·	·	26µM*	·	·	?
C=C1C(=O)[C@]23C[C@H]1CC[C@H]2[C@]1(C)[C@@H](OC(C)=O)CC[C@@](C)(C(=O)O)[C@H]1C[C@@H]3OC(C)=O	·	6.5µM*	2.1µM*	6.5µM*	-99*	4.1µM*
Cc1cccc(-c2nc3c4ccccc4nc(N4CCN(c5cccc(Cl)c5)CC4)n3n2)c1	·	·	?	·	·	-24%
